Experimental data published in the supplement of paper PMC11732987, “Enantioselective OTUD7B fragment discovery through chemoproteomics screening and high-throughput optimisation” (Communications Chemistry, 2025).

Columns and labels:
Assay in all cases: log2 ratio of Biotin-Ahx-Ub-VS probe labelling (fragment/DMSO); higher = less target engagement (more negative = stronger competition), active = hit call of the paper (q ≤ 0.05, log2 ratio ≤ -1)
Details in all cases: compound concentration: 200 uM; treatment time: 3 h
OTUD6B = molecular target: T1, OTUD6B (UniProt Q8N6M0)
T1 sequence (whole entry): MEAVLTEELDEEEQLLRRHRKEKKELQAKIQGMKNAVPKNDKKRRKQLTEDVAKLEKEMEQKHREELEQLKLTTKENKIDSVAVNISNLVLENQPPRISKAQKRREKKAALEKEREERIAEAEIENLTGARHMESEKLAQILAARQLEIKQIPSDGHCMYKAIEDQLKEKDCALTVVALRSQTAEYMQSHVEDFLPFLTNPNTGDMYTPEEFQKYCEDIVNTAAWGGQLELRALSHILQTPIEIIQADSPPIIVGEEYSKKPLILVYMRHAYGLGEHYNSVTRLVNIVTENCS
Procedure, shortened: (§1)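 Fragment (200 µM) or vehicle was incubated for 3 h with triplicate HEK293T lysate samples of 495 µg, which were then treated with Biotin-Ahx-Ub-VS at 0.5 µM final for 1 h. Labelled DUBs were enriched on NeutrAvidin, digested with LysC and trypsin, and analysed by diaPASEF LC-MS/MS. Values are average log2 fragment/vehicle ratios from an unpaired t-test on global-median-normalised Spectronaut label-free quantities, using proteins with ≥2 unique peptides.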

OTUD7B = molecular target: T2, OTUD7B (UniProt Q6GQQ9)
T2 sequence (whole entry): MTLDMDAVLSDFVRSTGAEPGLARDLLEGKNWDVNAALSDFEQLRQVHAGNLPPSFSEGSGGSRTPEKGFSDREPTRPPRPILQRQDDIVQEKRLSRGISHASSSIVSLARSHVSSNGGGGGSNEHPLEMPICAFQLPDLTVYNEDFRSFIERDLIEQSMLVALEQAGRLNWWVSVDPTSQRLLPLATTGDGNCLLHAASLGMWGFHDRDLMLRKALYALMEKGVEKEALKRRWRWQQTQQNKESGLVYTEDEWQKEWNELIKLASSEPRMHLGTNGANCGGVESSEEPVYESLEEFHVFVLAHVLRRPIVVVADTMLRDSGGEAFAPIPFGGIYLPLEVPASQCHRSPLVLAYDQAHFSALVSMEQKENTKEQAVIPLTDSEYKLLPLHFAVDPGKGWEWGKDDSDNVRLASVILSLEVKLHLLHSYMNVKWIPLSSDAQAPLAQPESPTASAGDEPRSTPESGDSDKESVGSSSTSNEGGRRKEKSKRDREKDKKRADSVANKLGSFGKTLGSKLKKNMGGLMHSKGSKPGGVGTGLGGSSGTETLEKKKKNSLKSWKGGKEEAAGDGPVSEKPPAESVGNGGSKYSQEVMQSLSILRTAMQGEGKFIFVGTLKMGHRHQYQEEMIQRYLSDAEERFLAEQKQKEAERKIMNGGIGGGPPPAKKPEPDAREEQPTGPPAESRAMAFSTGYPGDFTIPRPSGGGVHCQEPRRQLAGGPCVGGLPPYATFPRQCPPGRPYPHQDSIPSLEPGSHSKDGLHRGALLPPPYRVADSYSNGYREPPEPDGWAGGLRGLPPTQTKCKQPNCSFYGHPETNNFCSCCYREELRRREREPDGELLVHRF
Procedure, shortened: as §1

PRPF8 = PRPF8 (UniProt Q6P2Q9)
Procedure, shortened: as §1

PSMD7 = molecular target: T3, PSMD7 (UniProt P51665)
T3 sequence (whole entry): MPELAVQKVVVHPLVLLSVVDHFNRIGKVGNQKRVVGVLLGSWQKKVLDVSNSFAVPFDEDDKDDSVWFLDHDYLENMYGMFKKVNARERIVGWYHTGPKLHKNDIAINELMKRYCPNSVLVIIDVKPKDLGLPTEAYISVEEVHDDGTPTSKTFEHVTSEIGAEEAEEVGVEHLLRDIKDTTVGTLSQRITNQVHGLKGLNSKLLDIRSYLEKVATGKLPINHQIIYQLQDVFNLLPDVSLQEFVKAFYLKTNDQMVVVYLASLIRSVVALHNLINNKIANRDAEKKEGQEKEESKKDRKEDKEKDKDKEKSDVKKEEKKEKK
Procedure, shortened: as §1

UCHL1 = UCHL1 (UniProt P09936)
UCHL1, sequence (P09936 whole entry, looked up): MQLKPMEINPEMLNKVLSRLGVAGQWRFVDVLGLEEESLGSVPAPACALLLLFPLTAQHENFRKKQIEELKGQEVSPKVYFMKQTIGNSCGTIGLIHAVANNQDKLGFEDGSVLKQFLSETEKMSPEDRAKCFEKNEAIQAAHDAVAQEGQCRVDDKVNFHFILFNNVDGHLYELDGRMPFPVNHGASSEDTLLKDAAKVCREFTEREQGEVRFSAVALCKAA
Procedure, shortened: as §1

UCHL3 = molecular target: T4, UCHL3 (UniProt P15374)
T4 sequence (whole entry): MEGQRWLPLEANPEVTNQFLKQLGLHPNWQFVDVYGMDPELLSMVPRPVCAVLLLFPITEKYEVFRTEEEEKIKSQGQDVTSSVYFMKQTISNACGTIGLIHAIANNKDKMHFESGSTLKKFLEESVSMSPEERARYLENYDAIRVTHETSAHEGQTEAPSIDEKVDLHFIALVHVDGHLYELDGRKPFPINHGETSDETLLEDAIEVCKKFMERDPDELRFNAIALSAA
Procedure, shortened: as §1

UCHL5 = molecular target: T5, UCHL5 (UniProt Q9Y5K5)
T5 sequence (whole entry): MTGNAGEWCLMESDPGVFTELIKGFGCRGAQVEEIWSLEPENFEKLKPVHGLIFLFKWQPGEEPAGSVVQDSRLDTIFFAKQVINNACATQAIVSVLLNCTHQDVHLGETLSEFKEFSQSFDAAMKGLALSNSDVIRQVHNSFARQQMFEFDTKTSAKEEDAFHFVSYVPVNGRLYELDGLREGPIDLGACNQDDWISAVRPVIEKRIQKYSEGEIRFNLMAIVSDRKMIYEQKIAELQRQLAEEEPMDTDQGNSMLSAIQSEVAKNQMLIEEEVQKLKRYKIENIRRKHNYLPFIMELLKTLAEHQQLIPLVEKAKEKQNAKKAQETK
Procedure, shortened: as §1

USP10 = USP10 (UniProt Q14694)
USP10, sequence (Q14694 whole entry): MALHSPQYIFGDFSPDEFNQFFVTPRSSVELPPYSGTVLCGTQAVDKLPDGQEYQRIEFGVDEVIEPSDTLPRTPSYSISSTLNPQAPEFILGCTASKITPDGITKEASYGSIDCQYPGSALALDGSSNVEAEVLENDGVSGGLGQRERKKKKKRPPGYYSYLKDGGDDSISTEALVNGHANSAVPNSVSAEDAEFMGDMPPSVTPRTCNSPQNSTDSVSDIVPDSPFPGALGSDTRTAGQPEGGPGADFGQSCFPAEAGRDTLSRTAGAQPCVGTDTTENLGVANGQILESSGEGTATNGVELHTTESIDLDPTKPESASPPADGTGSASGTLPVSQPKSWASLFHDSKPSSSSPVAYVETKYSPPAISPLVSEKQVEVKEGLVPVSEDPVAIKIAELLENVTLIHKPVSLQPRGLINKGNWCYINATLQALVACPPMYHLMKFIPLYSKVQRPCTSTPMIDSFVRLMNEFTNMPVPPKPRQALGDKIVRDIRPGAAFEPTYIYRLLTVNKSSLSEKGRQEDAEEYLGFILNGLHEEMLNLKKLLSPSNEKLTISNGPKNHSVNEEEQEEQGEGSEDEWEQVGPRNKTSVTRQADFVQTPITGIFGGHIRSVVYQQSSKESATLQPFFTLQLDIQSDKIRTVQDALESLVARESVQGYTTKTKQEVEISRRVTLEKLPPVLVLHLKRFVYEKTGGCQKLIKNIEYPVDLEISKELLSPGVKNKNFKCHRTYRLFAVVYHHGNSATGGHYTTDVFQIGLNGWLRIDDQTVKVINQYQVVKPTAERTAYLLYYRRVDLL
Procedure, shortened: as §1

USP15 = molecular target: T6, USP15 (UniProt Q9Y4E8)
T6 sequence (whole entry): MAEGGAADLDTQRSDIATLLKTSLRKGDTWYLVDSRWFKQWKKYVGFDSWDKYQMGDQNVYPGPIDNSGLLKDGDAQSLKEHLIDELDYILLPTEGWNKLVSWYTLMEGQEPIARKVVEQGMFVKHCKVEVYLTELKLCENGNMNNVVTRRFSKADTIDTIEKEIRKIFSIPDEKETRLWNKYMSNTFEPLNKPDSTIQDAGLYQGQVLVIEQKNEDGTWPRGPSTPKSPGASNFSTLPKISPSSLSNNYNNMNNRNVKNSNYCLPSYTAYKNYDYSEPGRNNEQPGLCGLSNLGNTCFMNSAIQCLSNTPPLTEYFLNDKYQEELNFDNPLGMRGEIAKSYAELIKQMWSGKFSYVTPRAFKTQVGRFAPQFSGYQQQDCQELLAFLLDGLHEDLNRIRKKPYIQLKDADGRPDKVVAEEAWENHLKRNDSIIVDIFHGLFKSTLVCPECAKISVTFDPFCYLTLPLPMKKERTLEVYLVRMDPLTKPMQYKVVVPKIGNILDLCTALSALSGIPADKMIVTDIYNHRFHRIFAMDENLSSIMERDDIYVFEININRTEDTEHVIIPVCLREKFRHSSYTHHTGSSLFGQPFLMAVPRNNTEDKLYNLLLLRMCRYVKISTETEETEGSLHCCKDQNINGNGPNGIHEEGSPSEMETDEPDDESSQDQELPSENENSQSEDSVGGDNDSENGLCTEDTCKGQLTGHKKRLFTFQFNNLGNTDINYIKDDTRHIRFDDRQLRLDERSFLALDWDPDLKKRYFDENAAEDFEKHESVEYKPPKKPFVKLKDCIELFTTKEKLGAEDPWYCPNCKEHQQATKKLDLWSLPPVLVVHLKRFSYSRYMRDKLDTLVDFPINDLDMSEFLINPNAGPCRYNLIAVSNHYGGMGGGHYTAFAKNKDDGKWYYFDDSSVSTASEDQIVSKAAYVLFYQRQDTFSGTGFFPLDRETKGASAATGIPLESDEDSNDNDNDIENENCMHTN
Procedure, shortened: as §1

USP16 = USP16 (UniProt Q9Y5T5)
USP16, sequence (Q9Y5T5 whole entry, looked up): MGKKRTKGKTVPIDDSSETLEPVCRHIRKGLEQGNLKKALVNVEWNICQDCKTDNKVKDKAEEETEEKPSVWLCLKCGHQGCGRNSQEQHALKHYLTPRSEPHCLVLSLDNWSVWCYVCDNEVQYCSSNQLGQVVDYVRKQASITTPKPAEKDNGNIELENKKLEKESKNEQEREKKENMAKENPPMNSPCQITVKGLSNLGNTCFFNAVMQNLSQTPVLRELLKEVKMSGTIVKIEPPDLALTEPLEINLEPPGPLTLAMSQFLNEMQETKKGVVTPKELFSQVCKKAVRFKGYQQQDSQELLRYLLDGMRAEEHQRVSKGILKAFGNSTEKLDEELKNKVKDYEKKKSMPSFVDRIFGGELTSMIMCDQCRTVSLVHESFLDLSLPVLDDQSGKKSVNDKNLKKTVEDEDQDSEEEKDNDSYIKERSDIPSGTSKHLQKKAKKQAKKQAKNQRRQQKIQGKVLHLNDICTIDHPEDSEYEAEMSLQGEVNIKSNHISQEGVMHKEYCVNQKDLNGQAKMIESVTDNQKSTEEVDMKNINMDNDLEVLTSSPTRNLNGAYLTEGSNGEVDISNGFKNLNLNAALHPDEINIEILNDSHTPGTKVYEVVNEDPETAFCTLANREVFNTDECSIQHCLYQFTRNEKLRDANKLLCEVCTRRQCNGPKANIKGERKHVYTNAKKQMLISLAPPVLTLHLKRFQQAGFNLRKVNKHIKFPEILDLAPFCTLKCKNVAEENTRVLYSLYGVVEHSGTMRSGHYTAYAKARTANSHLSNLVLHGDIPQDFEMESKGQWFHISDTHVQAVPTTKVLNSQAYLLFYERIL
Procedure, shortened: as §1

Measured: log2 ratio of Biotin-Ahx-Ub-VS probe labelling

O=C(CCl)N1CCOC(CCc2ccccc2)C1 (stereo not given)
active: UCHL1 -1.46
inactive: OTUD6B -0.215 | OTUD7B -0.71 | PRPF8 -0.0352 | PSMD7 -0.432 | UCHL3 -0.025 | UCHL5 -0.22 | USP10 -0.258 | USP15 -0.374 | USP16 -0.411
